In the library only some 8.1% were active in any assay of this set; here they are far more common.
Gal4-VP16 FLuc = inhibits Gal4-VP16 luciferase reporter, ROR gamma counter-screen | hit rate 3.5% among 310,000 | AID 2546 | Potency, µM (series often up to 53.6 µM), actives largely listed as inhibitors | Drosophila S2 Gal4-VP16 UAS-luciferase, luminescence, 20 h;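 note: Gal4-VP16 expression switched on by copper sulfate through the metallothionein promoter; nearly all actives have a fitted effect of over 50% in size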
ClpP mod = qHTS Assay for Activators of ClpP; AID 651965, 2013; purified B. subtilis ClpP, FRET peptide cleavage, 20 min; ATP-dependent Clp protease proteolytic subunit (Bacillus subtilis (strain 168)), P80244; hit rate 1.9% among 340,000; Potency, µM (series often up to 57.5 µM); active = well fitted falling curve with a large enough effect; inconclusive = small, poorly fitted or top-dose-only effect; inactive = no such curve, though single readings can be large or run the other way; note: the source files actives as falling curves though it sought activators and does not explain the sign; nearly all actives have a fitted effect of over 65% in size
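FRET quenching reversal measured ClpP activation: 10 microg/mL B. subtilis ClpP at pH 8 with the FRET-FV decapeptide, read at 430 nm after 320 nm excitation. The 20-min minus 0-min signal was scaled between DMSO/no-enzyme wells and ADEP (5.8 microM final).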
Sfp PPTase inh = inhibitors of Bacillus subtilis Sfp phosphopantetheinyl transferase. Biochemical Sfp PPTase activity, qHTS. Potency, µM, actives largely listed as inhibitors. hit rate 3.5% among 310,000. AID 1490;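 note: the enzyme is Sfp with the accession as filed and its product quenches rhodamine fluorescence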
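Step 1, compound plus 15 nM Sfp-PPTase, 15 min, room temperature. Step 2, add rhodamine-CoA (5 uM) and BHQ-2-YbbR (12.5 uM). Step 3, read 525/598 nm fluorescence at 0 and 30 min.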
PINK1 expr mod = modulators of PINK1 expression; PINK1 immunofluorescence, high-content cytometry, 24 h; Potency, µM (series often up to 76.6 µM), hits mostly activators; hit rate 0.2% among 410,000; AID 624263; active = well fitted activation curve with a large enough effect; inconclusive = small, poorly fitted or top-dose-only effect; cell line not stated here; note: nearly all actives have a fitted effect of over 65% in size
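Measures PINK1 amount and localization on or inside mitochondria by immunofluorescence. Stable cells get compounds at 5 concentrations for 24 hours before fixation and staining; CCCP controls included.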
Epigenetic reg = regulators of epigenetic silencing causing reporter derepression in mouse cells | murine LDR cells, GFP reporter derepression, 30 h | Potency, µM (top dose mostly 53.9 µM), actives largely listed as activators | hit rate 0.2% among 280,000; note: nearly all actives have a fitted effect of over 60% in size
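Murine LDR cells carrying a silenced, genomically integrated CMV-driven GFP reporter were exposed to compound for 30 hours at 37 C. After PBS washes, GFP-positive cells (20–120 um objects) were counted by laser-scanning microplate cytometry.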
RORgamma inh = inhibitors of mouse ROR gamma transcriptional activity | AID 2551 | Potency, µM (highest dose often 53.6 µM), most hits filed as inhibitors | Drosophila S2 Gal4-RORgamma UAS-luciferase reporter, 20 h | hit rate 5.4% among 310,000 | P51450; note: nearly all actives have a fitted effect of over 60% in size
Target sequence (P51450 whole entry, looked up, the tested form may be a part): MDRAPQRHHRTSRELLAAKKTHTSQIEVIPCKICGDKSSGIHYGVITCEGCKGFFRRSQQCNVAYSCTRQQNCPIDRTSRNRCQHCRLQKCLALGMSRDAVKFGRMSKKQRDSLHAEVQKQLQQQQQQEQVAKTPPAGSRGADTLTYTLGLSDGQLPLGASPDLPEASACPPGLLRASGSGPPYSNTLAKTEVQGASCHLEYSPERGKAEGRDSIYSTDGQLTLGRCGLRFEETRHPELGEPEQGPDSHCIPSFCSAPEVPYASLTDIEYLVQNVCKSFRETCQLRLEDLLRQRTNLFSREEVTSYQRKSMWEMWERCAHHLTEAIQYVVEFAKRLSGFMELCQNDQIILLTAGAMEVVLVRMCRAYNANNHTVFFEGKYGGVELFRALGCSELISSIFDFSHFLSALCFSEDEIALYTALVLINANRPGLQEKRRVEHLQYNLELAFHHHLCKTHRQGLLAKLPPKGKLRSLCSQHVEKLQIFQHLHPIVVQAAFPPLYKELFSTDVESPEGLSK
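Drosophila Schneider cells stably carrying a metallothionein-driven Gal4 DBD–ROR gamma fusion and a UAS-Photinus luciferase reporter were exposed to compound for 1 hr, then induced with copper sulfate (700 uM final) for 20 hr at ambient temperature before luminescence reading.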
Large screens that a line does not name were inactive. Unless noted, calls come from the whole dose curve; as a rule, active = well fitted curve in the direction sought with a large enough effect; inconclusive = small, poorly fitted or top-dose-only effect, or another doubt; inactive = no such curve, though single readings can be large; an effect the other way counts as inactive or inconclusive.

COc1cc(NC(=O)C2CCCO2)c(OC)cc1Cl (stereo not drawn)	none
CN(C)c1nc(NCc2ccccc2)nc(N/N=C/c2cccc(Br)c2)n1	Gal4-VP16 FLuc 11.2µM, RORgamma inh 3.55µM (no result: ClpP mod)
Cc1nn(Cc2ccc(Cl)cc2)c(C)c1NC(=O)C(c1ccccc1)c1ccccc1	RORgamma inh 11.2µM
CNc1ccccc1C(=O)OCC(=O)N(CCOC)c1c(N)n(CC(C)C)c(=O)[nH]c1=O	ClpP mod 22µM (no result: Gal4-VP16 FLuc, Sfp PPTase inh, Epigenetic reg, RORgamma inh)
CCCCCn1c(=O)[nH]c2cc(C(=O)Nc3cc(OC)cc(OC)c3)ccc2c1=O	none (no result: Gal4-VP16 FLuc, Sfp PPTase inh, RORgamma inh)
O=C(NCc1cccnc1)c1nn(-c2ccc(Cl)cc2)nc1CO	ClpP mod 28µM (no result: Gal4-VP16 FLuc, Sfp PPTase inh, RORgamma inh)
Cc1cc(=O)oc2cc(OCC(=O)N3CC(C)OC(C)C3)ccc12 (stereo not drawn)	ClpP mod inconclusive
CC(=O)OCCN1C(=O)c2c(C)nc3ccc(S(=O)(=O)N4CCOCC4)cc3c2C1=O	none (no result: ClpP mod, PINK1 expr mod, Epigenetic reg)
COC(=O)c1cc(CNC(=O)c2ccccc2)cc(NC(=O)c2ccccc2OC)c1	none (no result: Gal4-VP16 FLuc, ClpP mod, Sfp PPTase inh, Epigenetic reg, RORgamma inh)
CC(=O)c1cccc(S(=O)(=O)N2CCN(c3nc(-c4cccs4)nc4ccccc34)CC2)c1	none (no result: Gal4-VP16 FLuc, Sfp PPTase inh, Epigenetic reg, RORgamma inh)
CC(=O)Nc1ccc(C(=O)Nc2nc(-c3cccnc3)cs2)cc1	ClpP mod 11.2µM, Sfp PPTase inh inconclusive
C/C(CCN1CCc2nc(-c3ccccc3)c(-c3ccccc3)cc2C1)=N\OC[C@@H](O)[C@@H]1O[C@@H]2OC(C)(C)O[C@@H]2[C@H]1O	none (no result: ClpP mod, PINK1 expr mod)
CC1(C)CC2CC(C)(CN2C(=S)Nc2ccccc2F)C1 (stereo not drawn)	RORgamma inh 4µM (no result: ClpP mod)
COc1ccc2c(c1)nc(SCC(C)O)n2C (stereo not drawn)	none
COc1cc(C(=O)NNC(=S)NC(=O)/C=C/c2ccccc2)cc(OC)c1OC	Gal4-VP16 FLuc 3.98µM, RORgamma inh 2.82µM (no result: ClpP mod)
O=C(CSc1nnc(-c2cnccn2)n1Cc1ccco1)c1ccc(Cl)cc1	Gal4-VP16 FLuc inconclusive, RORgamma inh 10µM
Cc1nc(SCc2nc3cc(Cl)c(F)cc3[nH]2)c2oc3ccccc3c2n1	PINK1 expr mod 14µM (no result: Gal4-VP16 FLuc, ClpP mod, Sfp PPTase inh, Epigenetic reg, RORgamma inh)
Cn1ccnc1SCC(=O)n1c2c(c3ccccc31)CCCC2	ClpP mod 31.6µM, RORgamma inh 14.1µM
COc1ccc(C(=O)NCCNC(=O)c2ccccn2)cc1	none (no result: ClpP mod, Epigenetic reg)
COc1cc(NC(=O)CN(c2ccc(C)cc2)S(=O)(=O)c2cccc3nonc23)cc(OC)c1	none (no result: Gal4-VP16 FLuc, Sfp PPTase inh, RORgamma inh)
Cc1ccc(Cn2c(=O)n(-c3ccc(C)c(C)c3)c(=O)c3c(C)c(C)sc32)cc1	Epigenetic reg inconclusive (no result: Gal4-VP16 FLuc, Sfp PPTase inh, RORgamma inh)
Nc1ccccc1N=Nc1ccccc1N	Gal4-VP16 FLuc inconclusive, RORgamma inh 10µM (no result: Epigenetic reg)
C=CC(C1=CC(=O)C(OC)=C(OC)C1=O)c1ccccc1 (stereo not drawn)	Gal4-VP16 FLuc 7.08µM, Sfp PPTase inh 1.78µM, RORgamma inh 14.1µM (no result: ClpP mod)
CCn1c(CN2CCCCC2)nc2cc(NC(=O)COc3ccc([N+](=O)[O-])cc3)ccc21	none (no result: Gal4-VP16 FLuc, Sfp PPTase inh, RORgamma inh)
CCOC(=O)C1CCN(C(=O)Nc2ccc3nccnc3c2)CC1	ClpP mod 32µM, RORgamma inh inconclusive
CCC(C)(C)n1nnnc1C(C(C)C)N(Cc1ccco1)Cc1cc2cc3c(cc2[nH]c1=O)OCO3 (stereo not drawn)	ClpP mod 32µM, Sfp PPTase inh inconclusive
N=C1C(c2nc3ccccc3[nH]2)=C(O)CN1c1ccc(F)cc1	ClpP mod inconclusive, RORgamma inh 5µM
S=c1[nH]nc(CCc2ccccc2)n1Cc1ccccc1	Gal4-VP16 FLuc 5µM, RORgamma inh 2.2µM
CCOC(=O)N1CCc2c(sc(NC(=O)c3ccc(Cl)s3)c2C(N)=O)C1	Gal4-VP16 FLuc inconclusive, Sfp PPTase inh 50µM, Epigenetic reg inconclusive (no result: ClpP mod, PINK1 expr mod)
COc1cccc(C2CC(c3cccs3)=NN2C(=O)c2ccco2)c1O (stereo not drawn)	RORgamma inh 5.6µM (no result: Epigenetic reg)
CC(C)CNC(=O)c1c(-c2ccccc2)c(-c2ccccc2)nn(C)c1=O	none (no result: Gal4-VP16 FLuc, Sfp PPTase inh, RORgamma inh)
CCCn1c(SCC(=O)C(C)(C)C)nc2ccccc21	Gal4-VP16 FLuc inconclusive, Sfp PPTase inh 56µM, RORgamma inh 11µM (no result: ClpP mod)
CCCCc1ccc(NC(=S)N2CCN(c3ccccn3)CC2)cc1	Gal4-VP16 FLuc inconclusive, RORgamma inh 16µM (no result: ClpP mod, Epigenetic reg)
COc1cc(-c2nc3ccccc3c(=O)n2N)cc(OC)c1OC	none
Cc1nc(-c2cn[nH]c2)c2cc(C)oc2n1	ClpP mod 28µM

Screening data as filed in PubChem.
